Measurements as given in PubChem BioAssay (Tox21).
Where “and” joins values, the source holds several entries; their conditions need not be identical. Identical values can stand only once. Inconclusive results are not listed. Where a call stands in place of a potency, no number is given. More than one record can exist for a structure, and the calls need not agree. Calls of active or inactive are those of the source. Calls come from the whole dose curve; as a rule, active = well fitted inhibition curve with a large enough effect in the repeat runs; inconclusive = weak or mixed curves; inactive = no such curve, though single readings can be large or run the other way.

target: Cytochrome P450 2D6 (Homo sapiens) (UniProt P10635); assay: Cytochrome P450 Family 2 Subfamily D Member 6 (CYP2D6) small molecule antagonists: luciferase reporter qHTS assay (AID 1671196); conditions: P450-Glo CYP2D6 enzyme assay, luciferin luminescence, 1 h; series mostly up to 115 µM; note: nearly all actives have a fitted effect of over 50% in size
How it was run: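 Each well received CYP2D6 with its proluciferin substrate and chemical, sat 10 min, then got NADPH regeneration solution for 1 h at room temperature. Luminescence in RLU served as the activity measure.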
Potency is the fitted concentration of half-maximal effect.

Sequence of Cytochrome P450 2D6 (Homo sapiens) (P10635 whole entry, looked up): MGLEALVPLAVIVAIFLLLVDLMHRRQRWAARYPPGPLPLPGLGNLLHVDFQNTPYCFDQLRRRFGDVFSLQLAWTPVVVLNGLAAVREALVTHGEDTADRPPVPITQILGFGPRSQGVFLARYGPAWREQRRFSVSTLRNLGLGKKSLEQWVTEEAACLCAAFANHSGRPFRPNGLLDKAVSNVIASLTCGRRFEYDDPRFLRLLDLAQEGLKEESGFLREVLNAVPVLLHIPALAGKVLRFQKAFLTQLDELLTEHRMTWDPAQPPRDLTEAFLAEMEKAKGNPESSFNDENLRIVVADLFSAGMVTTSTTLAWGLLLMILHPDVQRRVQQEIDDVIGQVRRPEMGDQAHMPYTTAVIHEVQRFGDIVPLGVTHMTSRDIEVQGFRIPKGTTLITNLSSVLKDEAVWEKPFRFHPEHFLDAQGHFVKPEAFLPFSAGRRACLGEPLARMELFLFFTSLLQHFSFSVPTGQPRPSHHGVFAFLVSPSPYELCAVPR

SMILES	Potency
CNC(=O)CSP(=S)(OC)OC	inactive and 35.5 µM (active)
CCCCOCCOC(C)=O	inactive
CC(C)(C#N)N=NC(C)(C)C#N	inactive
O=C(O)c1nn(Cc2ccc(Cl)cc2Cl)c2ccccc12	62.8 µM (active) and inactive
CC1CC(=O)O1 (stereo unspecified)	inactive
C=CC(Cl)CCl (stereo unspecified)	inactive
C=CC(=O)OCC(CC)(COC(=O)C=C)COC(=O)C=C	65 µM (active) and 63.3 µM (active)
Oc1ccc(Cl)cc1Cl	inactive
CC(C)(O)C#N	inactive
O=NN1CCOCC1	inactive
CCOC(=O)c1ccccc1N	inactive
CCNc1nc(Cl)nc(NC(C)(C)C#N)n1	inactive
Brc1ccc(Br)cc1	inactive
CCC/C=N/O	inactive
Nc1ncn[nH]1	inactive
CC(C)(c1ccccc1)c1ccc(O)c(C(C)(C)c2ccccc2)c1	25 µM (active) and 35.6 µM (active)
c1ccc(C2CO2)cc1 (stereo unspecified)	inactive
Clc1ccc(C(Cl)(Cl)Cl)cc1	inactive
COc1ccc(C=O)cc1OC	inactive
CCOS(=O)(=O)OCC	inactive
ClCC(Cl)CCl	28.5 µM (active) and inactive
O=NN(c1ccccc1)c1ccccc1	21.9 µM (active) and inactive
CCC[CH2][Sn]([Cl])([CH2]CCC)[CH2]CCC	634 nM (active) and 2 µM (active)
Clc1cccc(C(Cl)(Cl)Cl)n1	inactive
COP(=O)(NC(C)=O)SC (stereo unspecified)	inactive
CSc1nc(NC(C)C)nc(NC(C)C)n1	inactive
